This is an account of results in PubChem BioAssay (NCATS).

The target in assay [1] is Glutathione peroxidase 1 (Homo sapiens) (UniProt P07203). Kind of assay: Primary qHTS Assay for Inhibitors of Recombinant Selenoprotein Glutathione Peroxidase 1 (GPX1) (AID 1845191). Further: nearly all actives have a fitted effect of over 65% in size. Put shortly: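 NADPH consumption tracked by fluorescence at 340/450 nm between t=0 and t=15 min, room temperature. Final mix: 10 nM GPX1, 100 nM glutathione reductase, 1 mM GSH, 0.5 mM NADPH, 0.5 mM cumene hydroperoxide, 0.01% BSA; 30 min compound–enzyme preincubation.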
Glutathione peroxidase 1 (Homo sapiens), sequence (P07203 whole entry, looked up): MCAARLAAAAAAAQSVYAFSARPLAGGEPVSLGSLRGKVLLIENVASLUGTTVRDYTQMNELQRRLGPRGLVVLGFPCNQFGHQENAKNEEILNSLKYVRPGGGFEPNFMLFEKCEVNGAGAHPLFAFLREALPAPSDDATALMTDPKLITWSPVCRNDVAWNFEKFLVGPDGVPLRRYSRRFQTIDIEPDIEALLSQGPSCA
(In general: Quantitative high-throughput screening tests each substance at several concentrations.)

Assay [2] has as its target Phospholipid hydroperoxide glutathione peroxidase GPX4 (Homo sapiens) (UniProt P36969). As to the kind of experiment: Primary qHTS Assay for Inhibitors of Recombinant Selenoprotein Glutathione Peroxidase 4 (GPX4) (AID 1845192). Further: nearly all actives have a fitted effect of over 65% in size. Further: potency means the concentration at half of the fitted maximal effect. Put shortly:
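NADPH consumption followed by fluorescence at 340/450 nm, t=0 and after 15 min at room temperature. Reaction started with cumene hydroperoxide (0.5 mM final) after 30 min compound–GPX4 preincubation; final 200 nM GPX4, 100 nM GR, 1 mM GSH, 0.5 mM NADPH.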

Assay [3] in a line: Quantitative High-Throughput drug screen in 47 multiple myeloma cell lines against the NCATS MIPE library collection: FR4_PLB cell viability assay (AID 1918924; further: nearly all actives have a fitted effect of over 35% in size; further: potency means the concentration at half of the fitted maximal effect). The procedure, abridged: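 Approved and investigational drugs from MIPE 4.0 were added by pin tool to 500 cells per well. After 48 hours at 37C, ATP-based CellTiter-Glo luminescence indicated remaining viability.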
Assay [4] can be described thus: Quantitative High-Throughput drug screen in 47 multiple myeloma cell lines against the NCATS MIPE library collection: AMO1_DSMZ cell viability assay (AID 1918927; further: nearly all actives have a fitted effect of over 30% in size; further: potency means the concentration at half of the fitted maximal effect). Put shortly:
(§1)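 Steps: seed 500 cells per well; pin-transfer MIPE 4.0 library; incubate 48 h at 37C, 5% CO2, humidified; add CellTiter-Glo, 5 min room temperature; read luminescence.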

The nature of assay [5]: Quantitative High-Throughput drug screen in 47 multiple myeloma cell lines against the NCATS MIPE library collection: EJM_DSMZ cell viability assay (AID 1918926; further: nearly all actives have a fitted effect of over 30% in size; further: potency means the concentration at half of the fitted maximal effect). The procedure, abridged:
as §1

The nature of assay [6]: Quantitative High-Throughput drug screen in 47 multiple myeloma cell lines against the NCATS MIPE library collection: Delta47_JCRB cell viability assay (AID 1918925; further: nearly all actives have a fitted effect of over 45% in size; further: potency means the concentration at half of the fitted maximal effect). The procedure, abridged:
as §1

The target in assay [7] is Luciferin 4-monooxygenase (Photinus pyralis) (UniProt P08659). As to the kind of experiment: Primary firefly luciferase (FLuc) qHTS assay for identification of artifact compounds. (AID 1845220). Further: nearly all actives have a fitted effect of over 60% in size. The procedure, abridged:
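FLuc 10 nM; luciferin 10 uM; ATP 10 uM; Tris-acetate pH 7.6, Mg-acetate 10 mM; 15 min RT preincubation; 5 min reaction; luminescence.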

A short description of assay [8]: Primary fluorescence-based thiol-reactive (MSTI) qHTS assay for identification of artifact compounds. (AID 1845221).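 Further: series mostly up to about 54 µM; thiol-reactive compounds lower the probe fluorescence signal; nearly all actives have a fitted effect of over 65% in size.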 The procedure, abridged: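 First, 4 uM MSTI in 2% DMSO/PBS pH 7.4 was dispensed; next, compounds were added; then plates sat 1 h at room temperature without light. Finally, emission at 598 nm was recorded.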
Assay [9] has as its system Nanoluciferase (engineered Oplophorus gracilirostris luciferase). Kind of assay: Primary Nanoluciferase (NLuc) qHTS assay for identification of artifact compounds. (AID 1845222).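 Further: NLuc secreted into diluted conditioned medium of S16 cells; series mostly up to about 54 µM.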 The procedure, abridged:
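NLuc from S16 cell medium (1:55) plus test compounds, 15 min, room temperature. Luminescence after Nano-Glo (1:100) addition, 5 min.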

Assay [10] can be described thus: Primary redox qHTS assay for identification of artifact compounds. (AID 1845223). The procedure, abridged:
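Redox-cycling detection via DTT (250 uM final) oxidation coupled to Amplex Red (25 uM)/HRP (250 mU/mL) in HBSS. 15 min preincubation plus 30 min after DTT, room temperature. Ex/Em 525/598 nm; 4-parameter Hill fit against DMSO and 10 uM DA3003.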

Results filed as inconclusive are left out. A structure can be active in one record and inactive in another. Calls of active or inactive are those of the source. The call rests on the fitted dose curve; in most records, active means well fitted curve in the direction sought with a large enough effect; inconclusive means small, poorly fitted or top-dose-only effect, or another doubt; inactive means no such curve, though single readings can be large; an effect the other way counts as inactive or inconclusive.

Phospholipid hydroperoxide glutathione peroxidase GPX4 (Homo sapiens), sequence (P36969 whole entry, looked up): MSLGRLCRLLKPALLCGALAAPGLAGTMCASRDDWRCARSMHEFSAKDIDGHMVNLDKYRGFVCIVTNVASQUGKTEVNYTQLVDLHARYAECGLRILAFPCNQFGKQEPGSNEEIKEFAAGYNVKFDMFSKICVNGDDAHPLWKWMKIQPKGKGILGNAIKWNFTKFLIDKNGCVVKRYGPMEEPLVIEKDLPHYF

As for `CCN(c1ccccc1)c1cc(NC)[n+](C)c(C)n1`, the Potency entry in assay [1], in assay [2] and in assay [3] was “inactive” each time. In addition, in assay [4], the Potency is 0.743 µM (active).
Regarding `COc1ccc(-c2c(-c3ccc(O)cc3O)n[nH]c2C)cc1`, the Potency entry in assay [1] was “inactive”. Moreover, the Potency in [4] is 42.9 µM (active).
For `CCc1ccc(CCOc2ccc(CC3SC(=O)NC3=O)cc2)nc1` (stereo not drawn), the Potency result in [1], in [2], in assay [3] and in assay [4] was “inactive” each time.
As for `N#Cc1ccc(C(c2ccc(C#N)cc2)n2cncn2)cc1`, the Potency result in assay [1], in [2] and in assay [5] was “inactive” throughout. The Potency in [3] is 14.8 µM (active).
With `c1ccc(-c2nn3c(c2-c2ccnc4cc(OCCN5CCOCC5)ccc24)CCC3)nc1`, the Potency entry in [1], in [2] and in [5] was “inactive” throughout.
Turning to `CC(c1cc2ccccc2s1)N(O)C(N)=O` (stereo not drawn), the Potency entry in [1], in assay [2], in assay [3], in assay [5] and in assay [4] was “inactive” each time.
As to `Cc1cc2c(C(C)C)c(O)c(O)c(C=O)c2c(O)c1-c1c(C)cc2c(C(C)C)c(O)c(O)c(C=O)c2c1O`, the Potency result in assay [1] is “inactive”. For the same compound, the Potency in assay [2] was 10.1 µM (active) and inactive; in assay [3], 10.5 µM (active); in assay [5], 20.9 µM (active).
Regarding `CCN(CC)CCCC(C)Nc1nc(C)cc(Nc2ccc3nc(C)cc(N)c3c2)n1` (stereo not drawn), the Potency result in [1], in assay [2] and in [4] was “inactive” each time. Besides, the Potency in [6] was 4.69 µM (active).
In the case of `O=C(C1CC1)N1CC[C@@H](Cn2c(-c3ccc(-c4ccc5occc5c4)cc3)nc3cnccc32)C1`, the Potency in assay [2] is 22.7 µM (active).
Take `CN([C@@H](Cc1ccc(OS(=O)(=O)c2cccc3cnccc23)cc1)C(=O)N1CCN(c2ccccc2)CC1)S(=O)(=O)c1cccc2cnccc12`: in assay [2], the Potency entry is “inactive”.
With `Cc1cc2c(F)c(Oc3ncnn4cc(OC[C@@H](C)O)c(C)c34)ccc2[nH]1`, the Potency entry in assay [1], in assay [2] and in [3] was “inactive” in each case. For the same compound, the Potency in assay [4] is 4.69 µM (active).
`Cc1ccc(NC(=O)c2cccc(C(C)(C)C#N)c2)cc1Nc1ccc2ncn(C)c(=O)c2c1`: the Potency result in assay [1] and in assay [2] was “inactive” throughout. For the same compound, in assay [4], the Potency was 5.9 µM (active).
For `NC(=O)c1ccc(-c2nc(-c3ccc4c(c3)OCCO4)c(-c3ccccn3)[nH]2)cc1`, the Potency entry in [1], in [2] and in assay [5] was “inactive” throughout.
For the compound `CS(=O)(=O)Oc1ccc2c(NC(N)=O)c(C(=O)c3ccc(Cl)cc3Cl)oc2c1`, the Potency result in assay [1], in assay [2], in assay [3] and in assay [5] was “inactive” throughout. In assay [4], the Potency is 9.35 µM (active).
As for `CCOc1cc(N2CCC(O)CC2)ccc1Nc1ncc2c(n1)N(C)c1ccccc1C(=O)N2C`, the Potency entry in [1] and in assay [2] was “inactive” each time. Besides, the values for the Potency in assay [3], in assay [6] and in assay [4] were 11.8 µM (active), 4.18 µM (active) and 1.32 µM (active), respectively.
For `COc1ccc([C@@H]2CC(=O)c3c(O)cc(O[C@@H]4O[C@H](CO[C@@H]5O[C@@H](C)[C@H](O)[C@@H](O)[C@@H]5O)[C@@H](O)[C@H](O)[C@@H]4O)cc3O2)cc1O`, the Potency result in assay [1], in [2], in assay [3], in [6], in assay [5] and in assay [4] was “inactive” throughout.
Turning to `Cc1c(C)c2c(c(C)c1O)CCC(C)(COc1ccc(CC3SC(=O)NC3=O)cc1)O2` (stereo not drawn), the Potency result in [1], in [2], in [3] and in assay [5] was “inactive” in each case.
For the compound `COc1ccc(C2=N[C@H](c3ccc(Cl)cc3)[C@H](c3ccc(Cl)cc3)N2C(=O)N2CCNC(=O)C2)c(OC(C)C)c1`, the Potency result in assay [1] and in [2] was “inactive” in each case. Also, the Potency in [4] was 1.66 µM (active).
Consider `Cn1c(=O)c(F)c(Nc2ccc(I)cc2F)c2c(=O)n(C[C@@H](O)CO)cnc21`, for which the Potency entry in assay [1], in assay [2], in [3] and in assay [5] was “inactive” in each case.
For `CCn1c(-c2nonc2N)nc2cnc(Oc3cccc(NC(=O)c4ccc(OCCN5CCOCC5)cc4)c3)cc21`, the Potency entry in [1] and in [2] was “inactive” throughout. Moreover, the results for the Potency in assay [3], in assay [6] and in [4] were 14.8 µM (active), 8.33 µM (active) and 5.9 µM (active), respectively.
Consider `OCCC#Cc1nc(-c2ccc(F)cc2)c(-c2ccncc2)n1CCCc1ccccc1`, for which the Potency entry in assay [1] and in [2] was “inactive” in each case. Further, the Potency in assay [4] was 23.5 µM (active).
Take `COc1ccc(COc2cc3oc(=O)c4cc(C(C)O)ccc4c3cc2OC)cc1` (stereo not drawn): the Potency entry in assay [1] and in assay [2] was “inactive” each time. The Potency in [3] is 13.2 µM (active); in assay [6], 11.8 µM (active); in assay [5], 16.6 µM (active); in assay [4] it was 5.9 µM (active).
Turning to `O=C(O)[C@@H](c1ccc(OCc2ccc3ccccc3n2)cc1)C1CCCC1`, the Potency result in [1], in [2], in [3] and in assay [4] was “inactive” in each case.
Take `CCCS(=O)(=O)Nc1ccc(F)c(C(=O)c2c[nH]c3ncc(Cl)cc23)c1F`: the Potency result in assay [2], in [7], in assay [8] and in assay [5] was “inactive” each time. Further, the call in [9] and in [10] was inactive. The Potency in assay [4] is 20.9 µM (active).
For the compound `O=C(C=Cc1ccc(/C=C/C(=O)Nc2ccc(C3=NCCN3)cc2)cc1)Nc1ccc(C2=NCCN2)cc1`, the Potency result in assay [3] and in assay [5] was “inactive” each time.
Consider `CCn1c(-c2nonc2N)nc2c(C#CC(C)(C)O)ncc(OC[C@H]3CCCNC3)c21`, for which the Potency entry in assay [2] is “inactive”. For the same compound, the Potency in assay [3] is 14.8 µM (active).
Consider `O=C1CCCC2=C1C(c1[nH]ncc1Cl)N=C(Nc1nc3ccccc3o1)N2` (stereo not drawn), for which the Potency entry in [2], in assay [7], in assay [3] and in assay [4] was “inactive” throughout. Moreover, the call in assay [9] and in assay [10] was inactive.
As to `COc1ccc(-c2ccc3c(N4CCOCC4)nc(N4C[C@@H](C)O[C@@H](C)C4)nc3n2)cc1CO`, the Potency in [3] was 0.469 µM (active); in assay [6] it was 0.296 µM (active); in assay [5], 1.66 µM (active); in assay [4], 1.32 µM (active).
On to `CC[C@@H](C)[C@H](NC(=O)[C@H](CC1CCCCC1)NC(=O)c1ccno1)C(=O)N1CCC2(CCc3ccccc32)CC1`, for which the Potency result in assay [2], in assay [7] and in [4] was “inactive” each time. Further, the call in assay [9] and in assay [10] was inactive. Moreover, in assay [3], the Potency was 13.2 µM (active).
`Cc1c(CN2CCN(C(=O)C(C)C)CC2)sc2c(N3CCOCC3)nc(-c3cnc(N)nc3)nc12`: the Potency in [3] was 0.0833 µM (active); in assay [6] it was 0.0469 µM (active); in [5], 0.833 µM (active); in [4], 0.166 µM (active).
